Data as given in PubChem BioAssay (EPA / NIEHS).
Records with an inconclusive call do not appear. Activity calls are given as the source filed them. The calls were made as follows, unless noted: active = hit-call score of the fitted dose curve at least 0.9, where 1 is the maximum; inactive = score below 0.9.

Assays:
[1] = ACEA_ER_80hr: ACEA Biosciences xCELLigence Real-Time Cell Analysis on Estrogen Receptor Agonism for Proliferation (AID 2282667; active = hit-call score of the fitted dose curve at least 0.9, where 1 is the maximum); details: T47D proliferation, impedance (xCELLigence), 80 h
Method in brief: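 T47D human breast cells were seeded on electrode plates, monitored overnight, then exposed continuously to compounds in eight-point 1:4 dilutions from 100 uM (max 0.5% DMSO). Impedance-based growth was read at 80 h, fitted upward relative to DMSO.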

[2] = molecular target: CCAAT/enhancer-binding protein beta (Homo sapiens) (UniProt P17676); test: ATG_C_EBP_CIS: Attagene CIS-FACTORIAL HepG2 Assay for human CCAAT/Enhancer Binding Protein (C/EBP) beta (AID 2282927); details: HepG2 Attagene cis-factorial transcription factor reporter; actives raise or lower the signal
Sequence of CCAAT/enhancer-binding protein beta (Homo sapiens) (P17676 whole entry, looked up): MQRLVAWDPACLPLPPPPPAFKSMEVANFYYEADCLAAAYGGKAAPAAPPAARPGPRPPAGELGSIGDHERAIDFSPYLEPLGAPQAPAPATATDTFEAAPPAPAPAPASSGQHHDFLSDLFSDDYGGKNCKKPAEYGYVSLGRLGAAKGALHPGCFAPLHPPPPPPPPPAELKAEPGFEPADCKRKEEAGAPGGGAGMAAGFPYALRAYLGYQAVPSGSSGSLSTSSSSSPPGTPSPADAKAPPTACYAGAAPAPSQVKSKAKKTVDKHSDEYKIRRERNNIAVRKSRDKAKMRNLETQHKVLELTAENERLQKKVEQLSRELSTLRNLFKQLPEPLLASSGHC
Method in brief: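 Following a 24 h incubation with test chemical, transfected HepG2 cells yielded RNA whose reporter transcripts were quantified by RT-PCR and fluorescent capillary electrophoresis, with DMSO serving as baseline for bidirectional fitting.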

[3] = ATG_DR4_LXR_CIS: Attagene CIS-FACTORIAL HepG2 Assay for human Liver X Receptor (LXR), DR4 submotif (AID 2282929); details: HepG2 Attagene DR4 cis-reporter, mRNA transcription; actives raise or lower the signal
Method in brief: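 HepG2, transient MRTU transfection, cis-element (DR4) promoter; 24 h compound exposure; total RNA → oligo(dT) RT → PCR → 6-FAM primer extension → HpaI cut → CE. Gain/loss vs DMSO, bidirectional fit.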

[4] = molecular target: Aryl hydrocarbon receptor (Homo sapiens) (UniProt P35869); test: ATG_Ahr_CIS: Attagene CIS-FACTORIAL HepG2 Assay for human Aryl Hydrocarbon Receptor (Ahr) (AID 2282930); details: HepG2 AhR cis-factorial reporter transcription; actives raise or lower the signal
Sequence of Aryl hydrocarbon receptor (Homo sapiens) (P35869 whole entry, looked up): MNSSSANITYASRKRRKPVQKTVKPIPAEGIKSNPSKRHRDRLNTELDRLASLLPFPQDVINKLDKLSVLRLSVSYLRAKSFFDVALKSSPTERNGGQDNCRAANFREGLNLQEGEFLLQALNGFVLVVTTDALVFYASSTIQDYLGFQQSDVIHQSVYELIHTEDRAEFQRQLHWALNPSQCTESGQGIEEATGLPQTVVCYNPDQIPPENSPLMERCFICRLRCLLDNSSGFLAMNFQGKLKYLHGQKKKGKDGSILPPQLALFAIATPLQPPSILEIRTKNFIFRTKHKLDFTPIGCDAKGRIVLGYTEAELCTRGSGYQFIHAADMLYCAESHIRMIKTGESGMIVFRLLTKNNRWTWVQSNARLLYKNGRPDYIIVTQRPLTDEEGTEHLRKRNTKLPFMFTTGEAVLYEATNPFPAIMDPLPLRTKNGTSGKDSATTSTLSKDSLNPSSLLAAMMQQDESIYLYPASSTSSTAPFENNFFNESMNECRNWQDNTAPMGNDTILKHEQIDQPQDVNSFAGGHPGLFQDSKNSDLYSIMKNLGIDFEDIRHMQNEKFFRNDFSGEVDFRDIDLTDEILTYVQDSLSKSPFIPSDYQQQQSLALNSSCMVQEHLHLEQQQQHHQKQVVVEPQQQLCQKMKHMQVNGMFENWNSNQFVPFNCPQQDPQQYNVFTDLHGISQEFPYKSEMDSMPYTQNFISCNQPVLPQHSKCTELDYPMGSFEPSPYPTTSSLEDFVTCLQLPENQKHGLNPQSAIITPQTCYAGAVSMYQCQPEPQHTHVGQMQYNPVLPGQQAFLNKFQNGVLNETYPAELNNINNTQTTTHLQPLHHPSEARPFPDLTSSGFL
Method in brief: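 Values derive from bidirectional fitting against DMSO negative control. Underlying signal: cis-element reporter mRNA in transiently transfected HepG2, harvested 24 h post-dose and measured by RT-PCR plus capillary electrophoresis.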

[5] = ATG_CRE_CIS: Attagene CIS-FACTORIAL HepG2 Assay for human cAMP Responsive Element (CRE) binding protein 3 (AID 2282926); details: HepG2 CRE cis-reporter, Attagene multiplexed mRNA; actives raise or lower the signal
Method in brief: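 HepG2 cells transiently transfected with a multiplexed reporter library (CRE-driven unit among them) were dosed for 24 h. Reporter mRNA was quantified by RT-PCR, fluorescent labelling, HpaI digestion and capillary electrophoresis, with bidirectional fitting against DMSO baseline.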

[6] = ATG_CMV_CIS: Attagene CIS-FACTORIAL HepG2 Assay for human CMV (Internal Marker) (AID 2282928); details: HepG2 CMV promoter reporter, transcription factor profiling; actives raise or lower the signal;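 also: endpoint acts as a background internal control marker rather than a target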
Method in brief: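 HepG2 cells transiently transfected with multiple cis-regulated reporter units; 24 h compound exposure. Reporter mRNA quantified by RT-PCR, 6-FAM primer-extension labeling, HpaI digestion and capillary electrophoresis; bidirectional fitting against DMSO baseline.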

Measured: AC50

O=C(c1ccccc1)C(Cl)Cl
inactive: [1] | [2] | [4]
active: [3] 8.03 µM

COP(=S)(OC)Oc1ccc(S(=O)(=O)N(C)C)cc1
inactive: [1] | [5] | [2] | [3] | [4]

CCC(C)c1cccc(C(C)CC)c1O (stereo not drawn)
inactive: [1] | [5] | [2] | [3] | [4]

CCOC(=O)Nc1cccc(OC(=O)Nc2ccccc2)c1
inactive: [1] | [2] | [6] | [3] | [4]

Clc1nc(Cl)nc(Cl)n1
inactive: [1] | [2] | [6] | [3]
active: [4] 69 µM

O=[N+]([O-])c1ccc2c3c(cccc13)CC2
inactive: [1] | [2] | [6] | [3]

O=C1C(Cl)=C(Cl)C(=O)c2ccccc21
active: [4] 1.86 µM
inactive: [1] | [5] | [2] | [3]

CCCCCCCCSC(=O)Oc1cc(Cl)nnc1-c1ccccc1
inactive: [2] | [4]
active: [1] 50 µM | [6] 171 µM | [3] 159 µM

COC[C@H](C)N(C(=O)CCl)c1c(C)csc1C
inactive: [1] | [2] | [6] | [3] | [4]

O=P(O)(O)CN(CP(=O)(O)O)CP(=O)(O)O
inactive: [1] | [2] | [6] | [3] | [4]

ClCCBr
inactive: [1] | [5] | [2] | [3] | [4]
